Measurements from PubChem BioAssay.

The compounds below were run against Torsin-1A (Homo sapiens) (UniProt O14656) (assay: torsin A mutant lysate binding on microarrays – cell lysate, small-molecule microarray, COS7 lysate, 635/667 nm fluorescence, primary screen (AID 1150;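 also: score pools 667 nm emission and signal to noise measuring lysate protein binding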)). Conditions: COS7 hTOR1A mutant lysate, 635 nm fluorescence, higher = more signal.
Torsin-1A (Homo sapiens), sequence (O14656 whole entry, looked up): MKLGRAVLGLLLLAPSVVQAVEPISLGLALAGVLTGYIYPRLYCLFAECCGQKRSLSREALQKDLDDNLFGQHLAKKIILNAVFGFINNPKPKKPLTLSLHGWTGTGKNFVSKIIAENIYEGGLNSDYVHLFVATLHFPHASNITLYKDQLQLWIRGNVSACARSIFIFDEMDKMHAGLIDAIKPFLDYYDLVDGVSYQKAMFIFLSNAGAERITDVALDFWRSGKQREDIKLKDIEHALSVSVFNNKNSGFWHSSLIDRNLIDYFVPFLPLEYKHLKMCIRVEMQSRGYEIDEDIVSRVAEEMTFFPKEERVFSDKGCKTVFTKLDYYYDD

Structure (SMILES) | composite z-score
CC[C@@H]1C=C(C(=O)O)[C@H](c2ccc(Br)cc2)N1S(=O)(=O)c1ccc(C)cc1 | 0.233
O=C1c2ccccc2[C@](Cc2ccccc2I)(C(=O)NCCN2CCOCC2)[C@H](c2ccc(CO)cc2)N1Cc1ccccc1Cl | 0.244
COC(=O)[C@@]1(Cc2ccc(OC)cc2)[C@H]2c3cc(C(=O)N4CCCC4)n(CCN4CNCC4=O)c3C[C@H]2CN1C(=O)c1ccccc1 | 0.0178
COC(=O)[C@@]1(Cc2ccc(OC)cc2)[C@@H]2C(=CC(=O)[C@H]2CC(=O)C(=O)N2CCCC2)CN1C(=O)c1ccccc1 | 0.31
C=CCNC(=O)[C@@H]1[C@H]2C(=O)O[C@H](c3ccccc3)[C@H](c3ccccc3)N2[C@H](c2ccc(O)cc2)[C@@]12C(=O)N(C(=O)OCCOC)c1ccc(C#CCNC(N)=O)cc12 | 0.594
Cc1ccc(S[C@]2(C(=O)NCCCN(C)C)CC(=O)N(Cc3cc(C(F)(F)F)cc(C(F)(F)F)c3)[C@@H]2c2ccc(CO)cc2)cc1 | -0.256
COc1ccc([Si](C)(C)[C@H]2[C@H](CCO)O[C@@]3(C(=O)N(Cc4ccc(N(C=O)c5ccccc5)cc4)c4ccccc43)[C@@H]2C)cc1 | -0.074
[N-]=[N+]=Nc1ccccc1[C@H]1OC(c2ccc(OCCCO)cc2)=N[C@@]1(CCS(=O)(=O)c1ccccc1)C(N)=O | 0.356
NC(=O)NCC#Cc1ccc2c(c1)[C@]1(C(=O)N2)[C@H](c2ccccc2OCCO)N2[C@H](c3ccccc3)[C@H](c3ccccc3)OC(=O)[C@H]2[C@@H]1C(=O)Nc1nc2ccccc2s1 | 0.0313
CCCC=C(CCC)[C@@H](NC(=O)c1cccs1)c1ccc(C(F)(F)F)cc1 | 0.704
CN(C)C(=O)[C@]1(Cc2ccccc2N=[N+]=[N-])N=C(c2ccc(OCCCO)cc2)O[C@@H]1c1ccccc1N=[N+]=[N-] | 0.799
COC(=O)[C@@]1(Cc2ccc(OC)cc2)[C@H]2c3cc(C(=O)N(C)C)n(Cc4ccccn4)c3C[C@H]2CN1C(=O)c1ccccc1 | 1.59
COC(=O)[C@@]1(Cc2ccc(F)cc2)[C@H]2c3cc(C(=O)N4CCCC4)n(CCCNc4ncc(C(F)(F)F)cc4Cl)c3C[C@H]2CN1C(=O)c1ccccc1 | -0.0136
O=C(CS)NCCCCCCNC(=O)[C@@H]1C[C@@H]2C(=O)NCC(=O)N2[C@@H]1c1cccc(OCCO)c1 | 1.28
CCOC(=O)C[C@H]1[C@H](OC(=O)c2ccccc2-c2ccccc2)[C@@H](NC(=O)CC(C)C)c2cc(OCCCO)ccc2N1C(=O)Cc1ccc(OC)cc1 | 0.199
COc1ccc([C@H]2OC[C@@H]3C[C@@H](Cc4ccccc4)C(=O)N32)cc1 | 0.556
COc1ccc(CCNC(=O)[C@@]2(C)c3ccccc3C(=O)N(C(C)C)[C@H]2c2ccc(CO)cc2)cc1 | -0.176
C=CCOC(=O)[C@@H]1[C@H]2C(=O)O[C@H](c3ccccc3)[C@H](c3ccccc3)N2[C@H](c2ccc(OCCOC(=O)[C@@H]3C[C@@H]4C(=O)NCC(=O)N4[C@@H]3c3ccc(O)cc3)cc2)[C@@]12C(=O)Nc1ccc(I)cc12 | 0.706

Structure (SMILES) | composite z-score
O=C1C[C@@](C(=O)NCCN2CCOCC2)(c2ccc([N+](=O)[O-])cc2)[C@@H](c2ccc(CO)cc2)N1CC12CC3CC(CC(C3)C1)C2 | 1.21
COCCOC(=O)N1C(=O)[C@@]2(c3cc(C#CCC(C(=O)OC)C(=O)OC)ccc31)[C@H](C(=O)Nc1nc3ccccc3s1)[C@H]1C(=O)O[C@H](c3ccccc3)[C@H](c3ccccc3)N1[C@@H]2c1ccccc1OCCO | 0.456
COC(=O)[C@@]1(Cc2ccccc2)[C@H]2c3cc(C(=O)N(C)C)n(Cc4ccsc4Br)c3C[C@H]2CN1C(=O)c1ccccc1 | 0.508
CC1CC/C=C\[C@H]2OC34C=CCN(C(C)(C)C)C(=O)[C@H]3N(CCO)C(=O)[C@@H]4C2C(=O)O1 (stereo partly specified) | -2.49
C=C(CCCC)/C(=C/C[C@@H](OC(C)=O)c1ccc(OCCO)cc1)c1cnc2ccccc2c1 | 0.101
CC(C)C(O)C1C=CC2C(=O)N(c3ccccc3)C(=O)C2N1Nc1ccc([N+](=O)[O-])cc1 (stereo unspecified) | 0.142
C=C(COC)/C(=C/C[C@H](OC(C)=O)c1ccc(CO)o1)c1cc(C(=O)OC)ccc1OC | 0.647
COC(=O)[C@@]1(Cc2ccc(OC)cc2)[C@H]2c3cc(C(=O)N(C)C)n(C)c3C[C@H]2CN1C(=O)c1ccccc1 | 0.777
CCOC(=O)[C@H]1C/C=C/C[C@H](C(=O)OCC)C(=O)O[C@H]2[C@@H](OC)O[C@H](CO)[C@@H](OC(=O)c3c(OC)cccc3OC)[C@@H]2OC1=O | 0.209
CC(C)NC(=O)[C@@]1(c2ccc([N+](=O)[O-])cc2)CC(=O)N(C2CCCCC2)[C@@H]1c1ccc(CO)cc1I | 0.242
CN1C(=O)C2C=CC(C(O)c3ccc([N+](=O)[O-])cc3)N(N3CCCCC3)C2C1=O (stereo unspecified) | 0.603
COCCOC(=O)N1C(=O)[C@@]2(c3cc(C#CCNC(N)=O)ccc31)[C@H](C(=O)N1CCN(c3ncccn3)CC1)[C@H]1C(=O)O[C@H](c3ccccc3)[C@H](c3ccccc3)N1[C@@H]2c1ccc(OCCO)cc1 | 0.453
O=C1NC(=O)C2C1C=CC(C(O)c1cc(C(F)(F)F)cc(C(F)(F)F)c1)N2Nc1ccccn1 (stereo unspecified) | 0.237
COCCOC(=O)N1C(=O)[C@@]2(c3ccccc31)[C@H](C(=O)N1CCc3cc(OC)c(OC)cc3C1)[C@H]1C(=O)O[C@H](c3ccccc3)[C@H](c3ccccc3)N1[C@@H]2c1ccc(OCCO)cc1 | 1.21
COC(=O)C(CC#Cc1ccc2c(c1)[C@]1(C(=O)N2)[C@H](C(=O)Nc2nc3ccccc3s2)[C@H]2C(=O)O[C@H](c3ccccc3)[C@H](c3ccccc3)N2[C@@H]1c1ccccc1OCCO)C(=O)OC | 0.733
CN1C(=O)C2C=CC(C(O)c3ccccc3)N(N(c3ccccc3)c3ccccc3)C2C1=O (stereo unspecified) | -0.398
COC(=O)[C@@]1(CCS(=O)(=O)c2ccccc2)N=C(c2ccc(OCCCO)cc2)O[C@H]1c1ccccc1CN=[N+]=[N-] | 0.869
COC(=O)[C@H](Cc1ccccc1)N1CC2=C[C@@H](C3CC3)n3c(=O)n(C)c(=O)n3[C@H]2[C@@H]1[C@@H](O)Cc1ccccc1 | -0.0857
